Experiment [1] can be described thus: resazurin metabolic signal in HepG2 cells – cell-based, resazurin fluorescence, 24 h, PK04 Diversity Set, profiling panel (AID 1172). Note: test concentration not given here. The settings on record: HepG2 viability, higher = more signal. On the technique in general: Alamar Blue is a resazurin reagent that responds to reducing activity.
The nature of experiment [2]: budding yeast growth changes without added modifier – OD600, strain BY4716, 24 h, basal condition, primary screen (AID 1173). As to conditions: S. cerevisiae BY4716 growth, OD600, 24 h; higher = more signal, called active from +8 up or from −8 down.
Experiment [3] is described as follows: viability profiling in MM1S myeloma cells – cell-based, resazurin fluorescence, basal, 24 h, PK04 Diversity Set, profiling panel (AID 1174).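 Note: MM1S multiple myeloma cell line; test concentration not given here.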 As to conditions: higher = more signal, called active from +8 up or from −8 down.
For experiment [4], the target named is Dihydroorotate dehydrogenase (quinone), mitochondrial (Plasmodium falciparum (isolate 3D7)) (UniProt Q08210). As to the kind of experiment: inhibition of P. falciparum DHODH – biochemical, C-terminal His tag, absorbance 600 nm, primary screen (AID 1175).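 Note: recombinant parasite enzyme with a five histidine tag at its C terminus; test concentration not given here.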 As to conditions: PfDHODH enzyme, DCIP absorbance 600 nm; higher = more signal, called active from +8 up or from −8 down.
Sequence of Dihydroorotate dehydrogenase (quinone), mitochondrial (Plasmodium falciparum (isolate 3D7)) (Q08210 whole entry, looked up): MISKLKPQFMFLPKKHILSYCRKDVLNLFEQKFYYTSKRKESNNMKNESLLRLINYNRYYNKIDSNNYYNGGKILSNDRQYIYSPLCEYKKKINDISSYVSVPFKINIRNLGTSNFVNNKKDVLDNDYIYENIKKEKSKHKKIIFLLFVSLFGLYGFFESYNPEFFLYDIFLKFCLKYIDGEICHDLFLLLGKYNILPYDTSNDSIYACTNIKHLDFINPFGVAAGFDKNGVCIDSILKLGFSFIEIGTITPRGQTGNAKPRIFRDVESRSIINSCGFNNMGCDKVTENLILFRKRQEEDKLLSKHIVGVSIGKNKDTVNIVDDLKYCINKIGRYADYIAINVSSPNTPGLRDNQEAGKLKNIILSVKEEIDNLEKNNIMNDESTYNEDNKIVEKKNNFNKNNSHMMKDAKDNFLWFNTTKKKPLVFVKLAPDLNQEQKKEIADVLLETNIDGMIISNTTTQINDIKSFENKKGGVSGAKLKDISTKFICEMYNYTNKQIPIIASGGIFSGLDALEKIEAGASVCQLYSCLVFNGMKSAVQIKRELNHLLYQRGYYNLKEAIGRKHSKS

Experiment [5] can be described thus: inhibition of PAO1 biofilm formation – strain PAO1, LB-PBS medium, absorbance 600 nm, primary screen (AID 1176). Note: test concentration not given here. The settings on record: P. aeruginosa PAO1 growth/biofilm, A600, 12 h; higher = more signal.
Experiment [6] in a line: growth modulation of vineyard yeast isolate – strain RM11-1a, OD600, basal, 24 h, primary screen (AID 1177).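 Note: cultures grown under basal conditions with no added stressor; test concentration not given here.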 The settings on record: S. cerevisiae RM11-1a growth, OD600, 24 h; higher = more signal, called active from +8 up or from −8 down.
Experiment [7] can be described thus: growth of efflux-deficient E. coli DRC39 – strain DRC39, OD650, 24 h, E. coli filamentation inducers, primary screen (AID 1178).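 Note: growth measured as culture turbidity by optical density at 650 nm; test concentration not given here.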 As to conditions: E. coli DRC39 acrAB, higher = more signal, called active from +8 up or from −8 down.
Experiment [8] is described as follows: growth of efflux-deficient E. coli DRC39 – strain DRC39, OD650, 48 h, E. coli filamentation inducers, primary screen (AID 1179).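 Note: screen aims at cell division blockers that make cells filament.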 As to conditions: E. coli DRC39 delta-acrAB growth, higher = more signal, called active from +8 up or from −8 down.
A short description of experiment [9]: viability profiling in RPMI8226 myeloma cells – cell-based, resazurin fluorescence, basal, 24 h, PK04 Diversity Set, profiling panel (AID 1180).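 Note: RPMI8826 multiple myeloma cell line at 5000 cells per well; test concentration not given here.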 The settings on record: higher = more signal.
Experiment [10] concerns the target E3 ubiquitin-protein ligase XIAP (Homo sapiens) (UniProt P98170). The experiment is described as follows: small molecules binding XIAP protein – biophysical, small-molecule microarray, fluorescence 635 nm, primary screen (AID 1181).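 Note: score merges 667 nm emission and signal to noise over triplicate slides.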 The settings on record: higher = more signal.

SMILES strings stand for the structures. Active and inactive are the calls of the source. Unless noted, the rule behind the calls is not given here.

Sequence of E3 ubiquitin-protein ligase XIAP (Homo sapiens) (P98170 whole entry, looked up): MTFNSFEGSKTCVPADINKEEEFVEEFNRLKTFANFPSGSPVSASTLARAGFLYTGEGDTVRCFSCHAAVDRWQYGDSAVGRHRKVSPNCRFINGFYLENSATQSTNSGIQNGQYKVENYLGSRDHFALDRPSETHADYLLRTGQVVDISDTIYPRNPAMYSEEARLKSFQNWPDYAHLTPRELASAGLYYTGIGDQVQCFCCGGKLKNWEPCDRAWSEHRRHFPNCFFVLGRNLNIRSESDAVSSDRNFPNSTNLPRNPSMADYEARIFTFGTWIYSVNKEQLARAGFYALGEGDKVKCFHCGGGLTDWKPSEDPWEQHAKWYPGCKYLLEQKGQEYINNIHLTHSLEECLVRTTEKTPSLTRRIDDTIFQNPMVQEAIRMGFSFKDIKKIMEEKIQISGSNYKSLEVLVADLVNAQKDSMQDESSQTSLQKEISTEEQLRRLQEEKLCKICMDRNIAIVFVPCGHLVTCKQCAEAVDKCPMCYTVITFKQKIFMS

For `COC(=O)[C@@]1(Cc2ccccc2)[C@H]2c3cc(C(=O)N4CCCC4)n(Cc4ccccn4)c3C[C@H]2CN1C(=O)c1ccccc1`, the z-score in experiment [1] was -1.17; in experiment [2], 1.32 (inactive); in experiment [3], -1.45 (inactive); in experiment [5] it was 1.79 (inactive); in experiment [6], 0.957 (inactive); in experiment [7], -0.452 (inactive). The z-score is -0.551 (inactive) in [8] and -2.32 in experiment [9]. Besides, the values for the composite z-score in experiment [4] and in experiment [10] were 0.553 (inactive) and 0.0737, respectively.
In the case of `O=C1[C@H]2[C@H]3[C@H](O)[C@H](O)CC(=NO[C@@H]4O[C@H](CO)[C@@H](O)[C@H](O)[C@H]4O)[C@@H]3CC[C@H]2C(=O)N1Cc1ccccc1`, the z-score in experiment [1] is 1.04; in experiment [2], -0.391 (inactive); in experiment [3], 0.0897 (inactive); in [5], 0.565 (inactive); in experiment [6] it was -0.497 (inactive); in [7], 0.405 (inactive). In addition, the results for the z-score in experiment [8] and in [9] were 1.21 (inactive) and -0.145, respectively. The values for the composite z-score in [4] and in experiment [10] were 0.261 (inactive) and 0.0689, respectively.
For the compound `CCOC(=O)CCN1C(=O)[C@H]2[C@H]3[C@H](O)[C@H](O)CC(=NNC(=O)OCc4ccc(OC)cc4)[C@@H]3CC[C@H]2C1=O`, the z-score in experiment [1] was -0.54; in experiment [2] it was 0.458 (inactive); in [3], -1.24 (inactive); in experiment [5], -0.0242 (inactive); in [6] it was -0.217 (inactive); in [7], 0.149 (inactive). The values for the z-score in experiment [8] and in experiment [9] were 0.237 (inactive) and -1.14, respectively. In addition, the composite z-score in experiment [4] is 0.489 (inactive); in experiment [10], -0.171.
In the case of `CCN1C(=O)[C@H]2[C@H]3[C@H](O)[C@H](O)CC(=NOC(C)CN4CCCCc5nc(C)c(C)cc54)[C@@H]3CC[C@H]2C1=O` (stereo not given in full), the z-score in experiment [1] was -1.3; in experiment [2] it was -0.0913 (inactive); in experiment [3] it was -0.669 (inactive); in experiment [5], -0.418 (inactive); in experiment [6] it was 0.002 (inactive); in experiment [7] it was 0.538 (inactive). Further, the z-score in experiment [8] is 1.2 (inactive); in [9], -0.889. The composite z-score in experiment [4] is 0.301 (inactive); in experiment [10], -0.211.
Turning to `C[C@@H]1CCC2C(=O)N(Cc3ccccc3)C[C@@H](O)CN2[C@H]1c1ccc(Br)cc1` (stereo not given in full), the z-score was 0.644 in [1]; -5.68 (inactive) in [2]; 0.726 (inactive) in [3]; 0.924 (inactive) in experiment [5]; -1.71 (inactive) in experiment [6]; 0.957 (inactive) in experiment [7]. Moreover, the z-score is -1.25 (inactive) in [8] and 0.39 in experiment [9]. Moreover, the values for the composite z-score in [4] and in [10] were -1.3 (inactive) and -0.0009, respectively.
In the case of `CCN1C(=O)[C@H]2[C@H]3[C@H](O)[C@H](O)CC(=NOCC=C(C)CCC=C(C)C)[C@H]3CC[C@H]2C1=O`, the z-score in experiment [1] is -0.337; in [2], -0.327 (inactive); in experiment [3] it was -0.944 (inactive); in [5] it was 0.164 (inactive); in [6], -0.414 (inactive); in experiment [7], 0.445 (inactive). Besides, the z-score in [8] was 0.314 (inactive); in [9], -1.23. Moreover, the results for the composite z-score in experiment [4] and in [10] were -0.962 (inactive) and -0.0988, respectively.
As to `CC(C)[C@@H](OCc1ccccc1)[C@H](C)C=NO[C@H](C)c1cn([C@H](CO)Cc2ccccc2)nn1`, the z-score in [1] is -1.01; in experiment [2], -3.51 (inactive); in experiment [3], -2.02 (inactive); in experiment [5] it was -0.324 (inactive); in experiment [6] it was -2.3 (inactive); in [7], -0.0325 (inactive). In addition, the figures for the z-score in experiment [8] and in experiment [9] were -0.0205 (inactive) and -1.67, respectively. The composite z-score in [4] was -0.926 (inactive); in experiment [10] it was -0.0287.
As for `C[C@H]1Cc2c(-c3ccccc3)nc3c(c2CO1)CN(CCOc1ccccc1)CC3`, the z-score in experiment [1] was -0.33; in [2], -1.97 (inactive); in experiment [3], 0.0723 (inactive); in [5] it was 1.17 (inactive); in [6], 0.671 (inactive); in experiment [7], 1.67 (inactive). Also, the figures for the z-score in experiment [8] and in experiment [9] were -0.176 (inactive) and 0.678, respectively. The composite z-score in experiment [4] is -0.0439 (inactive); in experiment [10] it was -0.0599.
Take `CCc1cc2c(nc1CC)CCN(CCC(C)=NO[C@@H](C)c1cc(-c3c(C)cc(C)cc3C)no1)C2`: the z-score in [1] is -0.0169; in [2], -2.75 (inactive); in [3], -0.433 (inactive); in experiment [5], 0.903 (inactive); in experiment [6] it was 0.526 (inactive); in [7] it was 0.416 (inactive). Moreover, the z-score in experiment [8] was 0.566 (inactive); in [9], 0.374. Moreover, the values for the composite z-score in experiment [4] and in experiment [10] were -0.0406 (inactive) and 0.19, respectively.
Turning to `CC=CC1=C(CO)[C@H](O)[C@H]2O[C@H]2[C@H]1O`, the z-score in experiment [1] is -0.557; in experiment [2], 0.977 (inactive); in [3], -0.667 (inactive); in experiment [5] it was -0.47 (inactive); in experiment [6], 0.618 (inactive); in [7] it was -0.227 (inactive). Further, the z-score is -0.299 (inactive) in experiment [8] and 0.0421 in [9]. The results for the composite z-score in [4] and in experiment [10] were 0.439 (inactive) and 0.0774, respectively.
Take `CCN1C(=O)[C@H]2[C@H]3[C@H](O)[C@H](O)CC(=NO[C@@H]4O[C@H](CO)[C@@H](O)[C@H](O)[C@H]4O)[C@@H]3CC[C@H]2C1=O`: the z-score in [1] was -0.59; in experiment [2], -0.369 (inactive); in experiment [3] it was -0.596 (inactive); in experiment [5] it was -0.343 (inactive); in experiment [6], -0.654 (inactive); in experiment [7], 0.226 (inactive). Moreover, the z-score in [8] was 0.117 (inactive); in [9], -0.922. The composite z-score in experiment [4] was -0.794 (inactive); in experiment [10], 0.0623.
As for `COC(=O)[C@@]1(Cc2ccc(OC)cc2)[C@H]2c3cc(C(=O)N4CCCC4)n(Cc4cc(F)c(F)c(F)c4)c3C[C@H]2CN1C(=O)c1ccccc1`, the z-score in experiment [1] was 0.0559; in [2], 1.35 (inactive); in experiment [3] it was -2.23 (inactive); in [5] it was 1.03 (inactive); in experiment [6] it was 0.0628 (inactive); in [7] it was -0.824 (inactive). Besides, the z-score in experiment [8] is -0.254 (inactive); in [9] it was -3.1. Also, the values for the composite z-score in [4] and in experiment [10] were 0.13 (inactive) and 0.25, respectively.

The values above are taken from PubChem BioAssay.
